# Laboratory results taken from PMC7862700, “An all-to-all approach to the identification of sequence-specific readers for epigenetic DNA modifications on cytosine”.
# Tests used:
# Assay in all cases: DAPPL (digital affinity profiling via proximity ligation, sequencing); 10 mM Tris-HCl pH 7.5, 50 mM NaCl, 1 mM DTT, 4% glycerol, room temperature, 30 min; GST-TFs on glutathione beads, 16-mer random dsDNA library, 0.1% formaldehyde crosslink after washing; high values mean tight binding
# FLI1 = target: T1, FLI1 (Homo sapiens, UniProt Q01543 1-452); conditions: protein: recombinant; tags: N-terminal GST; dsDNA, one strand shown
# T1 sequence: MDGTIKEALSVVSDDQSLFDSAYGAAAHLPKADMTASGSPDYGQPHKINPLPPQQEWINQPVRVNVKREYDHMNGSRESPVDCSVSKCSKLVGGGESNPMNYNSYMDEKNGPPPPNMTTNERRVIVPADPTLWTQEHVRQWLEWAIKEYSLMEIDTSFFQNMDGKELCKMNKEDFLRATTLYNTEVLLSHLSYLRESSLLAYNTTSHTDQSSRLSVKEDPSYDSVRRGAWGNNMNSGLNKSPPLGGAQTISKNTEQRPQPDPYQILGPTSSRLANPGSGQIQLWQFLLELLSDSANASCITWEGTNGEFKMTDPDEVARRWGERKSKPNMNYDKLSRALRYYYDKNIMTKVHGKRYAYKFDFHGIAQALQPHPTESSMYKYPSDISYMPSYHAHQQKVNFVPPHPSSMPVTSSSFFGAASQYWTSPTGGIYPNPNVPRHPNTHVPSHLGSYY
# Summary of the method: (§1)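 The binding signal reported is, for every hexamer, its read frequency for a factor over its read frequency for the tag-only sample. Reads came from pools of yeast-expressed, GST-fused human transcription factors on glutathione beads, barcoded with DNA and mixed with that sample, which were incubated with 200 nmole of a random double-stranded 16-mer DNA library in Tris/NaCl/DTT/glycerol buffer at room temperature for 30 min. After washing, the pools were crosslinked with 0.1% formaldehyde, proximity-ligated with BsaI/T4 ligase for 1 h at 37 °C, PCR-amplified and sequenced on an Illumina NextSeq500.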
# ELK1 = target: T2, ELK1 (Homo sapiens, UniProt P19419 1-428); conditions: protein: recombinant; tags: N-terminal GST; dsDNA, one strand shown
# T2 sequence: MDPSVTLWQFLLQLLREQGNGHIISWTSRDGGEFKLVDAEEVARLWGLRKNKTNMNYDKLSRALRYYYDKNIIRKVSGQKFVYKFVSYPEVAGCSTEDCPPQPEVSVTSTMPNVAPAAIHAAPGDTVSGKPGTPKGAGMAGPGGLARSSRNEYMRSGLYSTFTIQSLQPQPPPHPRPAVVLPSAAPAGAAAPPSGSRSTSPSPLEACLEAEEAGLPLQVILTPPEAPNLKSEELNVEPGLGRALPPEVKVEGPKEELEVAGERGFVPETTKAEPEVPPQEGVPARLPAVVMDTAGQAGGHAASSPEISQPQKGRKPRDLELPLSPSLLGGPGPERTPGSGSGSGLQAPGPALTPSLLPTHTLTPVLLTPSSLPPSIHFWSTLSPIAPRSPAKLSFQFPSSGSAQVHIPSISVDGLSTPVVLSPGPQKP
# Summary of the method: as §1
# GABPA = target: T3, GABPA (Homo sapiens, UniProt Q06546 1-454); conditions: protein: recombinant; tags: N-terminal GST; dsDNA, one strand shown
# T3 sequence: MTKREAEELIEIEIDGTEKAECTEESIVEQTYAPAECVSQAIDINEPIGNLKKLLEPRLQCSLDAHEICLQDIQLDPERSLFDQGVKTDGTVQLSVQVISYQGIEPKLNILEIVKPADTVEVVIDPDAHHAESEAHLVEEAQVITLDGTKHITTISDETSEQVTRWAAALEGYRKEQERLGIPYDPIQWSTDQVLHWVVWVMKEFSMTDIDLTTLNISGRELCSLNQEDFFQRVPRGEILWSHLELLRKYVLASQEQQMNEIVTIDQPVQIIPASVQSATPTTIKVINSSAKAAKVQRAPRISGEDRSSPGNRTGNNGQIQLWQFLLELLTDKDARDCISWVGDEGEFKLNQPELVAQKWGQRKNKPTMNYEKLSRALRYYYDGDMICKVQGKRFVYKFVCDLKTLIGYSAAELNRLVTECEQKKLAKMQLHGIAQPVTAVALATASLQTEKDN
# Summary of the method: as §1
# ERG = target: T4, ERG (Homo sapiens, UniProt P11308 1-479); conditions: protein: recombinant; tags: N-terminal GST; dsDNA, one strand shown
# T4 sequence: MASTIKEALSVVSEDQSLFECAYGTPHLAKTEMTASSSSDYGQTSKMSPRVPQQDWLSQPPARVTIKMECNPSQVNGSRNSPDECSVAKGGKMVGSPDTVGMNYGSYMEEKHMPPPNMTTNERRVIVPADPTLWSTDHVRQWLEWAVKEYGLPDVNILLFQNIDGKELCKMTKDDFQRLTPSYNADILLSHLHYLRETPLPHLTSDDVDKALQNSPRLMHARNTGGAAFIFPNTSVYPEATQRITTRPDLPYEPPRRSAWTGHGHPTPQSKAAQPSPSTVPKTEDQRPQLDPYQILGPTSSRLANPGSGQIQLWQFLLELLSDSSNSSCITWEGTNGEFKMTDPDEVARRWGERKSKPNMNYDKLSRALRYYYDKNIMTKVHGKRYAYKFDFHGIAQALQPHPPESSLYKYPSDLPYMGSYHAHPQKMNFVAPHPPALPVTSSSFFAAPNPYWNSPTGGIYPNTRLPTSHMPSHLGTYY
# Summary of the method: as §1
# ELF1 = ELF1 (Homo sapiens, UniProt P32519 1-619); conditions: protein: recombinant; tags: N-terminal GST; dsDNA, one strand shown
# Chain of ELF1 (P32519 whole entry): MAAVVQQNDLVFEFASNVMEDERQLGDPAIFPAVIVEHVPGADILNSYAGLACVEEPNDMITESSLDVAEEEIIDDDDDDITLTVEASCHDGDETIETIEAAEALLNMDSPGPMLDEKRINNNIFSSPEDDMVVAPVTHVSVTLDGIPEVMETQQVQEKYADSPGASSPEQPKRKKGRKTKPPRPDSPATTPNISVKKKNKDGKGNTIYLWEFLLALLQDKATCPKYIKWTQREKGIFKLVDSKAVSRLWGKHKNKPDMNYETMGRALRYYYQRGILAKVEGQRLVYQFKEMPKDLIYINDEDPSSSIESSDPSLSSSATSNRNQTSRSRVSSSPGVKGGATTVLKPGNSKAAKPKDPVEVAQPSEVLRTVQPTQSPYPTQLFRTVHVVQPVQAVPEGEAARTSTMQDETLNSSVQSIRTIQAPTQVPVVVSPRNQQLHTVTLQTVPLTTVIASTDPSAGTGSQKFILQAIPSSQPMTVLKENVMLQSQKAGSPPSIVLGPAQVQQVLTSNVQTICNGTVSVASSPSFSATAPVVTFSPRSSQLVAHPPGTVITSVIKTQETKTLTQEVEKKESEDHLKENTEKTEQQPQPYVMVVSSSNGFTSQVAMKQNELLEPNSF
# Summary of the method: as §1
# EHF = target: T5, EHF (Homo sapiens, UniProt Q9NZC4 1-300); conditions: protein: recombinant; tags: N-terminal GST; dsDNA, one strand shown
# T5 sequence: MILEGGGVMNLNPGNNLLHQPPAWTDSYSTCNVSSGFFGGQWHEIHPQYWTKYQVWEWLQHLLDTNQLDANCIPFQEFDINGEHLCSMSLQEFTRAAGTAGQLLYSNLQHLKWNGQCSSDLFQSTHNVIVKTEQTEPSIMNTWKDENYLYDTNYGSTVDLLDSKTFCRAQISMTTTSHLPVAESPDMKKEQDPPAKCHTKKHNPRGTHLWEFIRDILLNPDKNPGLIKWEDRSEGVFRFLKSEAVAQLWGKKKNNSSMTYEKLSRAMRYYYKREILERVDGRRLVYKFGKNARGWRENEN
# Summary of the method: as §1
# SPI1 = SPI1 (Homo sapiens, UniProt P17947 1-270); conditions: protein: recombinant; tags: N-terminal GST; dsDNA, one strand shown
# Summary of the method: as §1
# SPIB = SPIB (Homo sapiens, UniProt Q01892 1-262); conditions: protein: recombinant; tags: N-terminal GST; dsDNA, one strand shown
# Chain of SPIB (Q01892 whole entry): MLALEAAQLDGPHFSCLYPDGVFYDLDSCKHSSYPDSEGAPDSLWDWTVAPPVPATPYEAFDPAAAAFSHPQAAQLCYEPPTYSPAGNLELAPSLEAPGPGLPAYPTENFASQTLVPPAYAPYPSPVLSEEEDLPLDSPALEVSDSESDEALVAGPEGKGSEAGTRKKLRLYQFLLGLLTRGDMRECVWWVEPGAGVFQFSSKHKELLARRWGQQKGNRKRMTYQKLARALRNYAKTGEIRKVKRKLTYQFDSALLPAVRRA
# Summary of the method: as §1
# ELK3 = target: T6, ELK3 (Homo sapiens, UniProt P41970 1-407); conditions: protein: recombinant; tags: N-terminal GST; dsDNA, one strand shown
# T6 sequence: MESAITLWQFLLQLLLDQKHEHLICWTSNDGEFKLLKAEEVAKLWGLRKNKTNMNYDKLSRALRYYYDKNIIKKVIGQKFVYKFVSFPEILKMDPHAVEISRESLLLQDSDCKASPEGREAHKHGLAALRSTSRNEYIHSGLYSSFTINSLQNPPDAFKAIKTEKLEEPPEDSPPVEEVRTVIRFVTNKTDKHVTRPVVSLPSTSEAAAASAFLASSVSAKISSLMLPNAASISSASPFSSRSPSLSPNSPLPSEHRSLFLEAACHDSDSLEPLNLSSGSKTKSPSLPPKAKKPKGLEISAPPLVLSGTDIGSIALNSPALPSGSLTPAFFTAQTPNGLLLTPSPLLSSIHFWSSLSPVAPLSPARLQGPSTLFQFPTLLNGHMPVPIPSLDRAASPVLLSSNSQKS
# Summary of the method: as §1
# FEV = target: T7, FEV (Homo sapiens, UniProt Q99581 1-238); conditions: protein: recombinant; tags: N-terminal GST; dsDNA, one strand shown
# T7 sequence: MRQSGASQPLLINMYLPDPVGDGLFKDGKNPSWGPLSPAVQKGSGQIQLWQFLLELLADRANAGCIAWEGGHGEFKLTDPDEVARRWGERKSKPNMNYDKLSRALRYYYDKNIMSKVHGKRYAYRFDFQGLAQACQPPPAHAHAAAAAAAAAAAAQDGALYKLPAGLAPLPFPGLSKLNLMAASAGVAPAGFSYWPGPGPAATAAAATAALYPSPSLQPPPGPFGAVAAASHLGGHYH
# Summary of the method: as §1
# ETV5 = ETV5 (Homo sapiens, UniProt P41161 1-510); conditions: protein: recombinant; tags: N-terminal GST; dsDNA, one strand shown
# Chain of ETV5 (P41161 whole entry): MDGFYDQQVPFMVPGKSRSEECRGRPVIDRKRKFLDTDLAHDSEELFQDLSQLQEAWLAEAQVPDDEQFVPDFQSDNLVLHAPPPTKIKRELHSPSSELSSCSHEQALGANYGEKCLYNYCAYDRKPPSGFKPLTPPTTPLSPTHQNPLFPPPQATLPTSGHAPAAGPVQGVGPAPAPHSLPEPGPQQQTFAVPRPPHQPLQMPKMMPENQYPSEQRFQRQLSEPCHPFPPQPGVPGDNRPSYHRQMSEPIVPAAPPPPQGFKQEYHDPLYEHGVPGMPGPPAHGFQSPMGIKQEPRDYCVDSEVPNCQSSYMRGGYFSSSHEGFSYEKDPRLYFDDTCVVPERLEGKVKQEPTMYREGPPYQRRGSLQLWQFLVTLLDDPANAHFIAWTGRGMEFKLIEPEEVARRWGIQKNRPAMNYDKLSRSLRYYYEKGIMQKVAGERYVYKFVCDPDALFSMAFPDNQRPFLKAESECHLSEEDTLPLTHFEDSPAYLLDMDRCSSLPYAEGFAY
# Summary of the method: as §1
# HSF1 = HSF1 (Homo sapiens, UniProt Q00613 1-529); conditions: protein: recombinant; tags: N-terminal GST; chain copies: 3; dsDNA, one strand shown
# Chain of HSF1 (Q00613 whole entry): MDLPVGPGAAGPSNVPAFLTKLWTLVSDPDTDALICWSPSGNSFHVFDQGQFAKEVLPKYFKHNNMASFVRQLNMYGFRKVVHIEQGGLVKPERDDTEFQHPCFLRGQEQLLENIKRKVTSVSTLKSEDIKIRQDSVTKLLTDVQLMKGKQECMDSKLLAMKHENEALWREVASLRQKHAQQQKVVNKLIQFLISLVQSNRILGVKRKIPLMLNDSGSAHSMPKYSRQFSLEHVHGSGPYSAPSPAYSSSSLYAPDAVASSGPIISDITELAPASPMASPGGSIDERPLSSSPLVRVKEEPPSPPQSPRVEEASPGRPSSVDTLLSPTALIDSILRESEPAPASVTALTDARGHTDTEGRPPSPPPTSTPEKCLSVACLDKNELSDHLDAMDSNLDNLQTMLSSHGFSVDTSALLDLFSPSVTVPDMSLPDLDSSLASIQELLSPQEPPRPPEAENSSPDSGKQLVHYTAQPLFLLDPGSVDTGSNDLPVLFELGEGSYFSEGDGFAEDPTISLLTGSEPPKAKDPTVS
# Summary of the method: as §1
# SPIC = target: T8, SPIC (Homo sapiens, UniProt Q8N5J4 1-248); conditions: protein: recombinant; tags: N-terminal GST; dsDNA, one strand shown
# T8 sequence: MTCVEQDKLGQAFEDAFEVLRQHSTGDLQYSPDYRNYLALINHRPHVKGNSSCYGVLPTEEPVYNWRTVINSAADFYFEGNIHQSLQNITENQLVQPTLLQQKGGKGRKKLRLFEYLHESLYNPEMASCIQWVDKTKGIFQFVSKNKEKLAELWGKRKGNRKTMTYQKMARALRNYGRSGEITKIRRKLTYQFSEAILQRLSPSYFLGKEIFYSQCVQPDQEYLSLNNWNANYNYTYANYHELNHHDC
# Summary of the method: as §1
# ELF4 = ELF4 (Homo sapiens, UniProt Q99607 1-663); conditions: protein: recombinant; tags: N-terminal GST; dsDNA, one strand shown
# Chain of ELF4 (Q99607 whole entry): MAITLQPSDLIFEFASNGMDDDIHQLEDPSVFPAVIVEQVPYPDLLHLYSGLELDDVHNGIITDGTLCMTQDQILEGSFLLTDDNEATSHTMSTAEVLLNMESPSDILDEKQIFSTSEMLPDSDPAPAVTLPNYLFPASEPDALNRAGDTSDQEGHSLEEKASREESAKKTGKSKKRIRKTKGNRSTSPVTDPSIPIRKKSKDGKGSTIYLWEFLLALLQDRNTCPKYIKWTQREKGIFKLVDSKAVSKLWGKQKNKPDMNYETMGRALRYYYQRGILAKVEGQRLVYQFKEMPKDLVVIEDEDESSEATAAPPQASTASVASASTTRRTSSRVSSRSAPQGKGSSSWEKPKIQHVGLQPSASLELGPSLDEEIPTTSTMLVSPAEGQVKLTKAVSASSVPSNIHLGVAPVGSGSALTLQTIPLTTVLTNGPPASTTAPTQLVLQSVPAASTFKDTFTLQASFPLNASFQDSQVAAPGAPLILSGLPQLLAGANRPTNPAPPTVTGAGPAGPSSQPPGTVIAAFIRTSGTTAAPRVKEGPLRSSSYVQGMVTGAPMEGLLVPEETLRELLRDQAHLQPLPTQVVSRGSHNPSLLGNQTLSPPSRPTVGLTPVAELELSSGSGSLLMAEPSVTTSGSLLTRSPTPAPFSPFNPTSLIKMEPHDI
# Summary of the method: as §1
# ELK4 = target: T9, ELK4 (Homo sapiens, UniProt P28324-2 1-405); conditions: protein: recombinant; tags: N-terminal GST; dsDNA, one strand shown
# T9 sequence: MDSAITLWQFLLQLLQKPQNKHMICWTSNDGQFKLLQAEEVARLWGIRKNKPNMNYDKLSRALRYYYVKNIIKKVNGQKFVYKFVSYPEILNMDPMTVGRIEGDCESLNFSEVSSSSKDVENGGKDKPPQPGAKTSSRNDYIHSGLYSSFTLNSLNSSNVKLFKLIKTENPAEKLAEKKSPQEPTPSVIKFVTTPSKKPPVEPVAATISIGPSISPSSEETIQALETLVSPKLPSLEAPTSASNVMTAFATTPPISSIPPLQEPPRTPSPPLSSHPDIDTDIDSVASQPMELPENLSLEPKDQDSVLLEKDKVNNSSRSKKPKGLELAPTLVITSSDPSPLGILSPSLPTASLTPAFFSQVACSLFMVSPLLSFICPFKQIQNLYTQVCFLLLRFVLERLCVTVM
# Summary of the method: as §1
# ETV2 = target: T10, ETV2 (Homo sapiens, UniProt O00321 1-342); conditions: protein: recombinant; tags: N-terminal GST; dsDNA, one strand shown
# T10 sequence: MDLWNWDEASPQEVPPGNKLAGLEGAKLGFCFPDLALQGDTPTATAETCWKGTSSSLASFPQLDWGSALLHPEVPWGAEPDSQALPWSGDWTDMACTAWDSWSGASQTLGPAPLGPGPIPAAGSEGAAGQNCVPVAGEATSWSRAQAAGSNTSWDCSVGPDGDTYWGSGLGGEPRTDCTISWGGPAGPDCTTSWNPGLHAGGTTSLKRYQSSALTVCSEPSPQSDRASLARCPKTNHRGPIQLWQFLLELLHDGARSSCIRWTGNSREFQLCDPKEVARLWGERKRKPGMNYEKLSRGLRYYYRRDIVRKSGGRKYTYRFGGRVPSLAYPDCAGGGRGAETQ
# Summary of the method: as §1
# ELF3 = target: T11, ELF3 (Homo sapiens, UniProt P78545 1-371); conditions: protein: recombinant; tags: N-terminal GST; dsDNA, one strand shown
# T11 sequence: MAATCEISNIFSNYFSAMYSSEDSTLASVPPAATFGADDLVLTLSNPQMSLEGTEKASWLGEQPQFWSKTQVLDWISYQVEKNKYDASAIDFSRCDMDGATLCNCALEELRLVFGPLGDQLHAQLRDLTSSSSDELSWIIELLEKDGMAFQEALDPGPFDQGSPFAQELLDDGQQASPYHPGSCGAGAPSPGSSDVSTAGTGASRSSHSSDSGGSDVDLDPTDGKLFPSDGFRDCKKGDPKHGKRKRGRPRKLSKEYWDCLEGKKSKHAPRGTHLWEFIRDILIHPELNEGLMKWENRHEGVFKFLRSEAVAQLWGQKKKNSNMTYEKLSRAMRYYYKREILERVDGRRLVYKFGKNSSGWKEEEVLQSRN
# Summary of the method: as §1
# ETV1 = ETV1 (Homo sapiens, UniProt P50549 1-477); conditions: protein: recombinant; tags: N-terminal GST; dsDNA, one strand shown
# Chain of ETV1 (P50549 whole entry): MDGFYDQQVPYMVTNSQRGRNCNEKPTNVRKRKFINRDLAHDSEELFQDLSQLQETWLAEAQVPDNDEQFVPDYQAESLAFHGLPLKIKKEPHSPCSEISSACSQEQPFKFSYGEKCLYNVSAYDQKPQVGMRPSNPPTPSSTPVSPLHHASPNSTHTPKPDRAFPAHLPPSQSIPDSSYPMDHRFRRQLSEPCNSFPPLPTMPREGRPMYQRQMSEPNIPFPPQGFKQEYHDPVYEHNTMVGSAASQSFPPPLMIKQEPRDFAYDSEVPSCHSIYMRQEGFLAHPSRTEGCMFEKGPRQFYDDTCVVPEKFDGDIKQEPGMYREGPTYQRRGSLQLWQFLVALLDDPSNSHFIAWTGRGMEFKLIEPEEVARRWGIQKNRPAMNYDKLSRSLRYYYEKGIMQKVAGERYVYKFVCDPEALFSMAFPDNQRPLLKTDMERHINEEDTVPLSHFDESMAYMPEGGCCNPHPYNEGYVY
# Summary of the method: as §1
sequence,measurement,setting,value
CTGAAG,binding signal,FLI1,"1.02 fold enrichment (6-mer frequency, TF over GST control)"
same,binding signal,ELK1,"1.14 fold enrichment (6-mer frequency, TF over GST control)"
same,binding signal,GABPA,"1.11 fold enrichment (6-mer frequency, TF over GST control)"
same,binding signal,ERG,"1.08 fold enrichment (6-mer frequency, TF over GST control)"
same,binding signal,ELF1,"1.11 fold enrichment (6-mer frequency, TF over GST control)"
same,binding signal,EHF,"1.02 fold enrichment (6-mer frequency, TF over GST control)"
same,binding signal,SPI1,"1.05 fold enrichment (6-mer frequency, TF over GST control)"
same,binding signal,SPIB,"1.04 fold enrichment (6-mer frequency, TF over GST control)"
same,binding signal,ELK3,"1.01 fold enrichment (6-mer frequency, TF over GST control)"
same,binding signal,FEV,"1.05 fold enrichment (6-mer frequency, TF over GST control)"
same,binding signal,ETV5,"1.06 fold enrichment (6-mer frequency, TF over GST control)"
same,binding signal,HSF1,"1.11 fold enrichment (6-mer frequency, TF over GST control)"
same,binding signal,SPIC,"1.01 fold enrichment (6-mer frequency, TF over GST control)"
same,binding signal,ELF4,"1.11 fold enrichment (6-mer frequency, TF over GST control)"
same,binding signal,ELK4,"1.05 fold enrichment (6-mer frequency, TF over GST control)"
same,binding signal,ETV2,"1.09 fold enrichment (6-mer frequency, TF over GST control)"
same,binding signal,ELF3,"1.18 fold enrichment (6-mer frequency, TF over GST control)"
same,binding signal,ETV1,"1.08 fold enrichment (6-mer frequency, TF over GST control)"
